# Assay results reported in PubChem BioAssay (Tox21).
# A number with no mark means an inactive call. Results filed as inconclusive are left out. A call without a number means that no potency is given here. Active and inactive are the calls of the source. Unless noted, the call rests on the fitted dose curve.
# Experiments:
# [1] = qHTS assay to identify small molecule antagonists of the estrogen receptor beta (ER-beta) signaling pathway - cell viability counter screen (AID 1259382; active means well fitted curve in the direction sought with a large enough effect in the repeat runs; an effect the other way counts as inactive or inconclusive; further: series mostly up to about 92 µM; nearly all actives have a fitted effect of over 55% in size)
# Procedure, shortened: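 Agonist-stimulated (1nM E2) ER-beta-UAS-bla HEK293T cells are incubated with library compounds for 16 hr at 37C. Cell viability is then assessed in the reporter-assay wells by adding CellTiter-Glo and reading luminescence after 30 min.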
# [2] = molecular target: Estrogen receptor (Homo sapiens) (UniProt P03372); test: qHTS assay to identify small molecule agonists of the estrogen receptor alpha (ER-alpha) signaling pathway in the presence of an antagonist (AID 1259383); further: top concentration of the series differs between compounds; nearly all actives have a fitted effect of over 15% in size
# Procedure, shortened: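 Using VM7Luc4E2 cells seeded 24hr before treatment, antagonist ICI-182,780 (10.0nM final) was added, followed by compounds at 15 concentrations. Plates incubated 22hr; ONE-Glo luminescence quantified reporter activity.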
# [3] = qHTS assay to identify small molecule agonists or antagonists of the thyroid stimulating hormone receptor (TSHR) signaling pathway - wild type cell line counter screen (AID 1259384)
# Procedure, shortened: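 Wild-type HEK293 cells were plated 18 h at 37 C/5% CO2, pin-dosed with compound plus Ro20-1724 medium, held 30 min at room temperature, then given cAMP-d2 and anti-cAMP-cryptate; fluorescence was read after 1 h. Fifteen concentrations, triplicate.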
# [4] = molecular target: Thyrotropin receptor (Homo sapiens) (UniProt P16473); test: qHTS assay to identify small molecule antagonists of the thyroid stimulating hormone receptor (TSHR) signaling pathway (AID 1259385); further: nearly all actives have a fitted effect of over 20% in size
# Procedure, shortened: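 TSHR-HEK293 cells were plated and held 18 h at 37C/5% CO2, then given compound plus Ro20-1724 and stimulated with TSH at 1.5 ng/mL final. After 30 min at room temperature, cAMP was detected with cAMP-d2/anti-cAMP-cryptate (1 h) by fluorescence.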
# [5] = qHTS assay to identify small molecule agonists of the estrogen receptor alpha (ER-alpha) signaling pathway in the presence of an antagonist - cell viability counter screen (AID 1259386; active means well fitted curve in the direction sought with a large enough effect in the repeat runs; an effect the other way counts as inactive or inconclusive;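 further: series mostly up to about 92 µM; cells exposed to compounds for 22 h at 37 °C before the viability read; nearly all actives have a fitted effect of over 30% in size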)
# Procedure, shortened: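 ICI-182,780 at 10.0nM final accompanies the compound titration (15 concentrations, 22hr, 37C) on VM7Luc4E2 cells. The CellTiter-Fluor fluorescence readout runs in the same wells as the luciferase assay.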
# [6] = molecular target: Progesterone receptor (Homo sapiens) (UniProt P06401); test: qHTS assay to identify small molecule agonists of the progesterone receptor (PR) signaling pathway (AID 1346784); further: nearly all actives have a fitted effect of over 30% in size; further: potency means the concentration at half of the fitted maximal effect
# Procedure, shortened: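 PR-UAS-bla HEK 293T cells (beta-lactamase reporter under UAS) in 2% charcoal-stripped FBS, dosed with 23 nL compound after 6 hr, incubated 16hr at 37C. LiveBLAzer B/G FRET substrate added, fluorescence read after 2 hours.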
# [7] = molecular target: Progesterone receptor (Homo sapiens) (UniProt P06401); test: qHTS assay to identify small molecule antagonists of the progesterone receptor (PR) signaling pathway (AID 1346795; active means well fitted inhibition curve with a large enough effect in the signal ratio in the repeat runs, not every such curve was filed as active; the % refers to the signal ratio)
# Procedure, shortened: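 PR-UAS-bla HEK293T cells with beta-lactamase reporter under UAS control, in 2% charcoal-stripped FBS, treated with compounds plus 1 nM promegestone (R5020, final) for 16 hr at 37C. Read-out: FRET beta-lactamase substrate fluorescence after 2 hr at room temperature.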
# [8] = qHTS assay to identify small molecule antagonists of the progesterone receptor (PR) signaling pathway - cell viability counter screen (AID 1346798; active means well fitted curve in the direction sought with a large enough effect in the repeat runs; an effect the other way counts as inactive or inconclusive; further: series mostly up to about 92 µM; nearly all actives have a fitted effect of over 50% in size)
# Procedure, shortened: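 PR-UAS-bla HEK293T cells, 3,000/well in 2% charcoal-stripped FBS medium, dosed with compounds plus R5020 agonist and incubated 16 h at 37C. Viability then measured in the same wells by CellTiter-Glo luminescence after 30 min at RT.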
# [9] = qHTS assay to identify small molecule agonists of the progesterone receptor (PR) signaling pathway - cell viability counter screen (AID 1346799); further: nearly all actives have a fitted effect of over 45% in size
# Procedure, shortened: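 Counter screen in the PR-UAS-bla HEK293T wells (2% charcoal-stripped FBS, 16 h compound exposure at 37 C) after the bla read. CellTiter-Glo added, 30 min at room temperature, luminescence read as cell viability.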
# [10] = qHTS assay to identify small molecule antagonists of the TGF-beta/Smad signaling pathway - cell viability counter screen (AID 1346824; active means well fitted curve in the direction sought with a large enough effect in the repeat runs; an effect the other way counts as inactive or inconclusive; further: nearly all actives have a fitted effect of over 50% in size)
# Procedure, shortened: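 SBE-bla HEK 293T cells were plated overnight at 37 C, then given compounds in DMSO plus TGF-beta1 (added as 0.25 ng/mL solution) for 5 hr. After the bla read, CellTiter-Glo was added to the same wells and luminescence read after 30 min at room temperature.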
# Sequence of Progesterone receptor (Homo sapiens) (P06401 whole entry, looked up): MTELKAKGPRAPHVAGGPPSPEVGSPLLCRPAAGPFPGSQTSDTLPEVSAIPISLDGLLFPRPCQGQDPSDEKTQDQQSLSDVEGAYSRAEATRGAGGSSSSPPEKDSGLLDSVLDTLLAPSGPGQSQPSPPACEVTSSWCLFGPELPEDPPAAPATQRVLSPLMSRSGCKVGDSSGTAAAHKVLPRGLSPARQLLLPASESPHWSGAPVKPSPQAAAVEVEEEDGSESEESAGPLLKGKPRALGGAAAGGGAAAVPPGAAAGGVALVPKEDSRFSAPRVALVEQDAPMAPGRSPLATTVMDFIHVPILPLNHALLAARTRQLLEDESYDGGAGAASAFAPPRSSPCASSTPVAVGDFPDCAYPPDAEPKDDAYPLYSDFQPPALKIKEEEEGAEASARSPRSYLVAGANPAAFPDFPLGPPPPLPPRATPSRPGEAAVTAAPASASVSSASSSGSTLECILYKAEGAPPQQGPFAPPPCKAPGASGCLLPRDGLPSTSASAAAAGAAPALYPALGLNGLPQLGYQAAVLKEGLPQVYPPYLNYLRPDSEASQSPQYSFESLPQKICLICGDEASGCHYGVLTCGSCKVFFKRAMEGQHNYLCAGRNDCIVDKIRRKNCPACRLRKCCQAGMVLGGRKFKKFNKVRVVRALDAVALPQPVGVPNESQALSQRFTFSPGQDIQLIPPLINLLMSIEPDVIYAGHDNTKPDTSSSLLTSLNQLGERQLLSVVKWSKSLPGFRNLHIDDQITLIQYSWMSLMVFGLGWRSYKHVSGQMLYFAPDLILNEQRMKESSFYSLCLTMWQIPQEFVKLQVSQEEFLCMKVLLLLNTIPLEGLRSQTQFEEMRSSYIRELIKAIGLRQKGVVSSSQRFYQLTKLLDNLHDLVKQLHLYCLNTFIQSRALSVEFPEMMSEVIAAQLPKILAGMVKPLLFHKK
# Sequence of Thyrotropin receptor (Homo sapiens) (P16473 whole entry, looked up): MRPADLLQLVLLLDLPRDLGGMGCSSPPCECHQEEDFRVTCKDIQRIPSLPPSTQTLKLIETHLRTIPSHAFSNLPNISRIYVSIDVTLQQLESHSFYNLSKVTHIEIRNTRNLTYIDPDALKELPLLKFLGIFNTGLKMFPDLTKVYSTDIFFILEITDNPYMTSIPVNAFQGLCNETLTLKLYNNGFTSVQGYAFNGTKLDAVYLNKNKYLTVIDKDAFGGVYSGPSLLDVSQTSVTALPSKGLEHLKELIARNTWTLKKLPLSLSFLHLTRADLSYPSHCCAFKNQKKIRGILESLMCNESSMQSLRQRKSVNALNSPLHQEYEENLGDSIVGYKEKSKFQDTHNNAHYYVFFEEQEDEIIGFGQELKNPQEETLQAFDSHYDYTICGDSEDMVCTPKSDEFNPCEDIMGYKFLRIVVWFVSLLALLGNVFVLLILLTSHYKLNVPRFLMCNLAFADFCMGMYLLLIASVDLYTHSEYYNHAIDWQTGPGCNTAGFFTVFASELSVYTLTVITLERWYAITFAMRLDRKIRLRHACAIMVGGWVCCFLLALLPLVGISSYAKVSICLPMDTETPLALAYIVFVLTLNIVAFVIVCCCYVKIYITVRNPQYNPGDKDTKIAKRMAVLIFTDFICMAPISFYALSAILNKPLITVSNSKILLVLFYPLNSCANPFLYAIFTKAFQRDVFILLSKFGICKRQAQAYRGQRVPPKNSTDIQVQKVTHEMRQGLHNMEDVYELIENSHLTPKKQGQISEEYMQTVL
# Sequence of Estrogen receptor (Homo sapiens) (P03372 whole entry, looked up): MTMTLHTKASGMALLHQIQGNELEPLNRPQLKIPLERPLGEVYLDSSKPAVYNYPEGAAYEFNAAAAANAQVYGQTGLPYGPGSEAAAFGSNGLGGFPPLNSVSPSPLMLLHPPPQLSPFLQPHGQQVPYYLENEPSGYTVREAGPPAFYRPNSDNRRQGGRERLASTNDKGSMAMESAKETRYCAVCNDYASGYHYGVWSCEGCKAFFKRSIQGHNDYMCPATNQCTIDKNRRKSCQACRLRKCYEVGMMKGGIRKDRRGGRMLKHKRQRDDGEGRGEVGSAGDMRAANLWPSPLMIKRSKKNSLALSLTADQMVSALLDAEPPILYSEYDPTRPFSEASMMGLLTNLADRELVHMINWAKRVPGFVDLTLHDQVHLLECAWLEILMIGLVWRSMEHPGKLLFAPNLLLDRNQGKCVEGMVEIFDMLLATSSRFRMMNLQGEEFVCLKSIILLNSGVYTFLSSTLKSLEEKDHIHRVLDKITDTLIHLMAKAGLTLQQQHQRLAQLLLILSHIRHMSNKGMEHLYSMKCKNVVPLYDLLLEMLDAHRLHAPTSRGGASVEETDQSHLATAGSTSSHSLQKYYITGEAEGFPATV
compound,measurement,setting,value
C=CC(C)(O)CC/C=C(\C)CC (stereo not given),outcome,[1],inactive
same,outcome,[2],inactive
same,outcome,[3],inactive
same,outcome,[4],inactive
same,Potency,[5],inactive
same,Potency,[6],inactive
same,Potency,[7],inactive
same,Potency,[8],inactive
same,Potency,[9],inactive
same,outcome,[10],inactive
O=C(O)c1c(Cl)ccc(Cl)c1Cl,outcome,[1],inactive
same,outcome,[2],inactive
same,outcome,[3],inactive
same,outcome,[4],inactive
same,Potency,[5],inactive
same,Potency,[6],inactive
same,Potency,[7],inactive
same,Potency,[8],inactive
same,Potency,[9],inactive
same,outcome,[10],inactive
CC(C)CCC(=O)CCC(C)C,outcome,[1],inactive
same,outcome,[2],inactive
same,outcome,[3],inactive
same,outcome,[4],inactive
same,Potency,[5],inactive
same,Potency,[6],inactive
same,Potency,[7],inactive
same,Potency,[8],inactive
same,Potency,[9],inactive
same,outcome,[10],inactive
CCC(C)(C)C1CCC(=O)CC1,outcome,[1],inactive
same,outcome,[2],inactive
same,outcome,[3],inactive
same,outcome,[4],inactive
same,Potency,[5],inactive
same,Potency,[6],inactive
same,Potency,[7],inactive
same,Potency,[8],inactive
same,Potency,[9],inactive
same,outcome,[10],inactive
CNC(=O)C(c1ccccc1)c1ccccc1,outcome,[1],inactive
same,outcome,[2],inactive
same,outcome,[3],inactive
same,outcome,[4],inactive
same,Potency,[5],inactive
same,Potency,[6],inactive
CC(C)(C)c1ccc(C=O)cc1,outcome,[1],inactive
same,outcome,[2],inactive
same,outcome,[3],inactive
same,outcome,[4],inactive
same,Potency,[5],inactive
same,Potency,[6],inactive
same,Potency,[7],inactive
same,Potency,[8],inactive
same,Potency,[9],inactive
same,outcome,[10],inactive
CCOC(=O)C(C)(C)C,outcome,[1],inactive
same,outcome,[2],inactive
same,outcome,[3],inactive
same,outcome,[4],inactive
same,Potency,[5],inactive
same,Potency,[6],12.3 µM (active)
same,Potency,[7],inactive
same,Potency,[8],inactive
same,Potency,[9],inactive
same,outcome,[10],inactive
Nc1ccnc(=O)[nH]1,outcome,[1],inactive
same,outcome,[2],inactive
same,outcome,[3],inactive
same,outcome,[4],inactive
same,Potency,[5],inactive
same,Potency,[6],inactive
same,Potency,[7],inactive
same,Potency,[8],inactive
same,Potency,[9],inactive
Cc1cccc(Nc2ccncc2S(=O)(=O)NC(=O)NC(C)C)c1,outcome,[1],inactive
same,outcome,[2],inactive
same,outcome,[3],inactive
same,outcome,[4],inactive
same,Potency,[5],inactive
same,Potency,[6],inactive
same,Potency,[7],inactive
same,Potency,[8],inactive
same,Potency,[9],inactive
same,outcome,[10],inactive
CCN(CC)C(=O)C1CN2CCc3cc(OC)c(OC)cc3C2CC1OC(C)=O (stereo not given),outcome,[1],inactive
same,outcome,[2],inactive
same,outcome,[3],inactive
same,outcome,[4],inactive
same,Potency,[5],inactive
same,Potency,[6],inactive
same,Potency,[7],inactive
same,Potency,[8],inactive
same,Potency,[9],inactive
same,outcome,[10],inactive
CCCCCCCCCCCCC,outcome,[1],inactive
same,outcome,[2],inactive
same,outcome,[3],inactive
same,outcome,[4],inactive
same,Potency,[5],inactive
same,Potency,[6],inactive
same,Potency,[7],inactive
same,Potency,[8],inactive
same,Potency,[9],inactive
same,outcome,[10],inactive
Cc1ccccc1C(=O)N1CC/C(=N\OS(=O)(=O)O)c2ccc(Cl)cc21,outcome,[1],inactive
same,outcome,[2],inactive
same,outcome,[3],inactive
same,outcome,[4],inactive
same,Potency,[5],inactive
same,Potency,[6],inactive
same,Potency,[7],inactive
same,Potency,[8],inactive
same,Potency,[9],inactive
same,outcome,[10],inactive
NCCc1ccn[nH]1,outcome,[1],inactive
same,outcome,[2],inactive
same,outcome,[3],inactive
same,outcome,[4],inactive
same,Potency,[5],inactive
same,Potency,[6],inactive
same,Potency,[7],inactive
same,Potency,[8],inactive
same,Potency,[9],inactive
same,outcome,[10],inactive
CCS(=O)(=O)CCn1c([N+](=O)[O-])cnc1C,outcome,[1],inactive
same,outcome,[2],inactive
same,outcome,[3],inactive
same,outcome,[4],inactive
same,Potency,[5],inactive
same,Potency,[6],inactive
same,Potency,[7],inactive
same,Potency,[8],inactive
same,Potency,[9],inactive
same,outcome,[10],inactive
CCCCC(CC)COC(=O)c1ccccc1 (stereo not given),outcome,[1],inactive
same,outcome,[2],inactive
same,outcome,[3],inactive
same,outcome,[4],inactive
same,Potency,[5],inactive
same,Potency,[6],inactive
same,Potency,[7],inactive
same,Potency,[8],inactive
same,Potency,[9],inactive
same,outcome,[10],inactive
O=c1[nH]c(=O)c2[nH]c(=O)[nH]c2[nH]1,"activity change, negative = cytotoxicity",[1],3.94% [at 8.39 µM]
same,activation,[2],0.0928% [at 8.39 µM]
same,cAMP activity change,[3],-3.72% [at 8.39 µM]
same,"activity change, negative = inhibition",[4],0.717% [at 8.39 µM]
same,"activity change, negative = cytotoxicity",[5],1.17% [at 8.39 µM]
same,activation,[6],-0.558% [at 8.39 µM]
same,"activity change, negative = inhibition",[7],0.247% [at 8.39 µM]
same,"activity change, negative = cytotoxicity",[8],-11.7% [at 8.39 µM]
same,"activity change, negative = cytotoxicity",[9],-1.97% [at 8.39 µM]
same,"viability change, negative = cytotoxic",[10],2.42% [at 6.97 µM]
F[Si-2](F)(F)(F)(F)F,outcome,[1],inactive
same,outcome,[2],inactive
same,outcome,[3],inactive
same,outcome,[4],inactive
same,Potency,[5],inactive
same,Potency,[6],inactive
same,Potency,[7],inactive
same,Potency,[8],inactive
same,Potency,[9],inactive
same,outcome,[10],inactive
Cc1oc(=O)oc1CN1CCN(c2cc3c(cc2F)c(=O)c(C(=O)O)c2n3C(C)S2)CC1 (stereo not given),outcome,[1],inactive
same,outcome,[2],inactive
same,outcome,[3],inactive
same,outcome,[4],inactive
same,Potency,[5],inactive
same,Potency,[6],inactive
same,Potency,[7],inactive
same,Potency,[8],inactive
same,Potency,[9],inactive
same,outcome,[10],inactive
CCCCC(CC)CNC(=O)CC(C)OC(=O)CCC(=O)O (stereo not given),outcome,[1],inactive
same,outcome,[2],inactive
same,outcome,[3],inactive
same,outcome,[4],inactive
same,Potency,[5],inactive
same,Potency,[6],inactive
same,Potency,[7],inactive
same,Potency,[8],inactive
same,Potency,[9],inactive
same,outcome,[10],inactive
CCOC(=O)CCCCCCCCC(=O)OCC,outcome,[1],inactive
same,outcome,[2],inactive
same,outcome,[3],inactive
same,outcome,[4],inactive
same,Potency,[5],inactive
same,Potency,[6],inactive
same,Potency,[7],inactive
same,Potency,[8],inactive
same,Potency,[9],inactive
same,outcome,[10],inactive
Cc1cc(C)cc([N+](=O)[O-])c1,outcome,[1],inactive
same,outcome,[2],inactive
same,outcome,[3],inactive
same,outcome,[4],inactive
same,Potency,[5],inactive
same,Potency,[6],inactive
same,Potency,[7],inactive
same,Potency,[8],inactive
same,Potency,[9],inactive
same,outcome,[10],inactive
NC(=O)NNC(N)=O,outcome,[1],inactive
same,outcome,[2],inactive
same,outcome,[3],inactive
same,outcome,[4],inactive
same,Potency,[5],inactive
same,Potency,[6],inactive
same,Potency,[7],inactive
same,Potency,[8],inactive
same,Potency,[9],inactive
same,outcome,[10],inactive
NS(=O)(=O)c1ccc(Cl)c(S(N)(=O)=O)c1,outcome,[1],inactive
same,outcome,[2],inactive
same,outcome,[3],inactive
same,outcome,[4],inactive
same,Potency,[5],inactive
same,Potency,[6],inactive
same,Potency,[7],inactive
same,Potency,[8],inactive
same,Potency,[9],inactive
same,outcome,[10],inactive
